Compound in the test: Nc1ncnc2c1ncn2[C@@H]1O[C@H](COP(=O)(O)OP(=O)(O)OP(=O)(O)O)[C@@H](O)[C@H]1O [adenosine 5'-triphosphate]
Description: log2 fold change of tryptic peptide abundance, ligand vs vehicle (limited proteolysis) (log2 ratio); higher = more trypsin-susceptible (destabilized). The note with it: ligand concentration: 5 mM; sample: E. coli desalted lysate; replicate design: treated before aliquoting. As to the method:
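HT-PELSA: desalted E. coli K-12 BW25113 lysate (with 12 mM MgCl2) incubated with 5 mM ATP (pH 7) or water for 30 min at 25 C, then a 4 min trypsin pulse at 22 C. Peptides were quantified by DIA-MS (4 replicates). Value is the peptide log2 fold change (treated/control); negative = stabilized. Scale: negative = ligand-stabilized region.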
Sequence of UniProt P77395 (P77395 whole entry): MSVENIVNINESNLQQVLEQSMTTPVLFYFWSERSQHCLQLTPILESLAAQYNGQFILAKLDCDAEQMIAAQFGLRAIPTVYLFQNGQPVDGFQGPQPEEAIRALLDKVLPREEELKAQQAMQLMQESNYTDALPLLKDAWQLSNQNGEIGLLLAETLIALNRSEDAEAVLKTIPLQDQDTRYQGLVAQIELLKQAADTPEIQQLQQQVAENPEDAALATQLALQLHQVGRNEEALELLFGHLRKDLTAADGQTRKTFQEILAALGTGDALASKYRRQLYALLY
Sequence of UniProt P25535 (P25535 whole entry): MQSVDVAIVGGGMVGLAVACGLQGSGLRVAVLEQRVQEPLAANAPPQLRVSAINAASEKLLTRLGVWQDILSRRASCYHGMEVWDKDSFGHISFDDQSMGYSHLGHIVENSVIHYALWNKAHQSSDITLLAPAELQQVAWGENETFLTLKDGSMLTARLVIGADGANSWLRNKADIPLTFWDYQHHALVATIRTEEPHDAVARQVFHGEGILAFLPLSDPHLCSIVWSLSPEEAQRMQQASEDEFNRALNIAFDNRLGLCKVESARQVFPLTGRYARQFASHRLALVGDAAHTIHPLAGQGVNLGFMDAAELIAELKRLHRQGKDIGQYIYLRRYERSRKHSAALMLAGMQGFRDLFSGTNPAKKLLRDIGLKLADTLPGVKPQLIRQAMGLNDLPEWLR
Sequence of UniProt P02919 (P02919 whole entry): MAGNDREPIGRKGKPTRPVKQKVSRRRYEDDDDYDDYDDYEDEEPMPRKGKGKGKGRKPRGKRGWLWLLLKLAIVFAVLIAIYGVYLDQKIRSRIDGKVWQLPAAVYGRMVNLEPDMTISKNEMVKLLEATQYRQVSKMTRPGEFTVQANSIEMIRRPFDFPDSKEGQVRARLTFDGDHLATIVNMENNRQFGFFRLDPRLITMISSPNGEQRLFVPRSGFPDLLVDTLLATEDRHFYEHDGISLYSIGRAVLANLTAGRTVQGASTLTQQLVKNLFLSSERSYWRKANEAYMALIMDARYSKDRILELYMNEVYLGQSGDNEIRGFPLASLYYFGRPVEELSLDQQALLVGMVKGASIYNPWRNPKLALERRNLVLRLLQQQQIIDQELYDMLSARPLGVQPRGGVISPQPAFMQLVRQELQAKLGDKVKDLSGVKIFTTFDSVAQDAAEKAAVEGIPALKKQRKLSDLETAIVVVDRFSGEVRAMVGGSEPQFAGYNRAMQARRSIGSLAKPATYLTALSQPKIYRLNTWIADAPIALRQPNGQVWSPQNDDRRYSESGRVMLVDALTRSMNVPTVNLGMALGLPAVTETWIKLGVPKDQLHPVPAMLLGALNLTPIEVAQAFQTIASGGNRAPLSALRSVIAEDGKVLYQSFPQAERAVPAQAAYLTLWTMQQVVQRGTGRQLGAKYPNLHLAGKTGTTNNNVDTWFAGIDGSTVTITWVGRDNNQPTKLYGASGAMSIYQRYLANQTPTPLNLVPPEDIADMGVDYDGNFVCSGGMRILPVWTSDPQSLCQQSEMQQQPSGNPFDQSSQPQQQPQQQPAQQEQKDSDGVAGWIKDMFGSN
Sequence of UniProt P0AG14 (P0AG14 whole entry): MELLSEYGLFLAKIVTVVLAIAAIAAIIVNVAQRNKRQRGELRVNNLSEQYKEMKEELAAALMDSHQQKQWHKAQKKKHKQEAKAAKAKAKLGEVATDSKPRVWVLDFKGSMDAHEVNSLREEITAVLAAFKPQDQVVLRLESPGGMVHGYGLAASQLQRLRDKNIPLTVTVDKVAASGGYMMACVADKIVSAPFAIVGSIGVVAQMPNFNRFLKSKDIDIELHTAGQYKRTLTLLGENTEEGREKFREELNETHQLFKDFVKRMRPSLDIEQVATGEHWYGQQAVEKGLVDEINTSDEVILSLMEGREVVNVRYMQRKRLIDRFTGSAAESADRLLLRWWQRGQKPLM
Sequence of UniProt P39161 (P39161 whole entry): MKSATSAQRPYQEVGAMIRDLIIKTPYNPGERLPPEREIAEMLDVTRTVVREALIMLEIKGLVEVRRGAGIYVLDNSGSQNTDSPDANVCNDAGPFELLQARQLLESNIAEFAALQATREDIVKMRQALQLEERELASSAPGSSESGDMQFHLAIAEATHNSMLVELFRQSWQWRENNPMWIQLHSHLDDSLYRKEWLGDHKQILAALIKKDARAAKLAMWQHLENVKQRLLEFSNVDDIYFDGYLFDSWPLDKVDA
Sequence of UniProt P77265 (P77265 whole entry): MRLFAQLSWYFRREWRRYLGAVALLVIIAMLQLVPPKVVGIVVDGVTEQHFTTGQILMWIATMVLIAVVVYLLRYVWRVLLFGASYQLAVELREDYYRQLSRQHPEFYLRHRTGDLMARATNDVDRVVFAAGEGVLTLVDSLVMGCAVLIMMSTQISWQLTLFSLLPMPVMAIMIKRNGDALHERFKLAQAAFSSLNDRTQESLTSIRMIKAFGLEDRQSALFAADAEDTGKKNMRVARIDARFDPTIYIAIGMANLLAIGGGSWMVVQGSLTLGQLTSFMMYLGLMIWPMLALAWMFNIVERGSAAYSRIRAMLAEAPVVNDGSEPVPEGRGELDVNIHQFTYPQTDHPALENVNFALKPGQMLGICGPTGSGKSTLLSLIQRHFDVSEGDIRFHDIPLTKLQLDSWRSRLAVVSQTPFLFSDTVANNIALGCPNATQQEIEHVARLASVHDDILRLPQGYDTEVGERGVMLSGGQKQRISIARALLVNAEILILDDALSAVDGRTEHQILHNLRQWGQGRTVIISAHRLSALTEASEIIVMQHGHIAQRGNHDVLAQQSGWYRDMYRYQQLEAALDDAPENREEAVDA
Sequence of UniProt P77522 (P77522 whole entry): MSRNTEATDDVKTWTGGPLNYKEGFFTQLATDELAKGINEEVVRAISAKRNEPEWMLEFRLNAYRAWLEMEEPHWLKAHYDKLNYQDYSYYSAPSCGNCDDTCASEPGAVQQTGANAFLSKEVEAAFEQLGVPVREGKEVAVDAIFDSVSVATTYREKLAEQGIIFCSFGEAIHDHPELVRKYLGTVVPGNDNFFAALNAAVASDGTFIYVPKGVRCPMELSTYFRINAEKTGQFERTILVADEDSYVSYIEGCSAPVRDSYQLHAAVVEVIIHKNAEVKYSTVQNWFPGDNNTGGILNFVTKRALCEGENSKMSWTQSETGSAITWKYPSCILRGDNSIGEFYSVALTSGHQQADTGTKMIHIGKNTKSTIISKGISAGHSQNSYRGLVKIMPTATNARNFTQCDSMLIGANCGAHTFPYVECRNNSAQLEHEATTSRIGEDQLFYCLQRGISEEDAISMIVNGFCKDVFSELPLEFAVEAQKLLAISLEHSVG
Sequence of UniProt P0A9P6 (P0A9P6 whole entry): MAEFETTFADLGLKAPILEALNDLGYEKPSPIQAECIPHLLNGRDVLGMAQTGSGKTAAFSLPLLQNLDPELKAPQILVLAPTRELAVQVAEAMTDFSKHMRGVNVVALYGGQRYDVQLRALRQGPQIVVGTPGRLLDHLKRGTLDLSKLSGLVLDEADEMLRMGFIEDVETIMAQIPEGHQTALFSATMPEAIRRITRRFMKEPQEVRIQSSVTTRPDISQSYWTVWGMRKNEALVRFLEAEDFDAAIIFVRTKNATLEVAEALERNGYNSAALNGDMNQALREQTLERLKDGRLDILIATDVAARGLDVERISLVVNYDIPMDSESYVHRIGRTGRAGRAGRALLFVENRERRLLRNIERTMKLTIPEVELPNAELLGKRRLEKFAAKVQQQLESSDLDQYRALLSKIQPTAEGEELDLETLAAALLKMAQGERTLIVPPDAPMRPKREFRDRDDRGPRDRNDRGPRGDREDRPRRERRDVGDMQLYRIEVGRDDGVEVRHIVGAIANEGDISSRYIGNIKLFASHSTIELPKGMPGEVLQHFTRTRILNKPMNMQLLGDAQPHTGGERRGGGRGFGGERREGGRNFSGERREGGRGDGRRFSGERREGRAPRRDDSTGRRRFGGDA
Sequence of UniProt P18776 (P18776 whole entry): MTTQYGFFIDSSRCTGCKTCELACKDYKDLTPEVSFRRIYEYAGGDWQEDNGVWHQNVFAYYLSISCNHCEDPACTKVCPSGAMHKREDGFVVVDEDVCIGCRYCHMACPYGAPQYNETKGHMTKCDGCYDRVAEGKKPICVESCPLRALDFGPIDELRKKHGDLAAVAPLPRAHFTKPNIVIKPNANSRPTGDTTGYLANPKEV
Sequence of UniProt P71298 (P71298 whole entry): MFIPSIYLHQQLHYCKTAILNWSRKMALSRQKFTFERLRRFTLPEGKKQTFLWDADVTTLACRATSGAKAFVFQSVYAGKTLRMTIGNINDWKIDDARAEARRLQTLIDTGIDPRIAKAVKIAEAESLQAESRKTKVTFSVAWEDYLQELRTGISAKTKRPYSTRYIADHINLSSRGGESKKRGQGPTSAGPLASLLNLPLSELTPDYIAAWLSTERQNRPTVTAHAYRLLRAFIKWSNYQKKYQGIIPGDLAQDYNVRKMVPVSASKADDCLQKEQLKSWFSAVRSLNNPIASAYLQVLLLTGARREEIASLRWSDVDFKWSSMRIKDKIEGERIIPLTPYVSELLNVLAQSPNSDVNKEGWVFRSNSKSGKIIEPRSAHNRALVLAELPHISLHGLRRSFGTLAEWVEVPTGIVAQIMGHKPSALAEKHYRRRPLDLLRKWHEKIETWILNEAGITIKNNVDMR
Sequence of UniProt P45568 (P45568 whole entry): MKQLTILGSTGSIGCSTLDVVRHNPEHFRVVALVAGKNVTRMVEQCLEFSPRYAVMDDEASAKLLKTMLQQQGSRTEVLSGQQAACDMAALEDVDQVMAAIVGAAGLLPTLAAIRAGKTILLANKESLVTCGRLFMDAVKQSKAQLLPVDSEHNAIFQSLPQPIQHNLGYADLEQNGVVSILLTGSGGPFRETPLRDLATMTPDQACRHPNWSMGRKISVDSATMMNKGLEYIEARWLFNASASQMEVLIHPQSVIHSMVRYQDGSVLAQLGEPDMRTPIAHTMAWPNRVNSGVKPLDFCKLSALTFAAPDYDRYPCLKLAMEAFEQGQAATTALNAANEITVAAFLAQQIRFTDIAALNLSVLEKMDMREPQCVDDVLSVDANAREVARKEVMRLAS
Consider “UniProt P77395 (peptide sequence: RQLYALLY, peptide start residue: 277)”, for which the log2 fold change came out at 0.6. On to “UniProt P0A9P6 (peptide sequence: RFMKEPQEVR, peptide start residue: 200)”, for which the log2 fold change is -2.4. The value for “UniProt P0ACW6 (peptide sequence: FMSLFDKHNK, peptide start residue: 19)” was -0.425; that for “UniProt P23894 (peptide sequence: SVGGEVIEQPR, peptide start residue: 61)” was 2.55. For “UniProt P36547 (peptide sequence: TANLHHLYHEPLPENLK, peptide start residue: 6)”, the log2 fold change is -0.813. In the case of “UniProt P75828 (peptide sequence: YLDIINR, peptide start residue: 246)”, the log2 fold change is -2.12. Turning to “UniProt P25535 (peptide sequence: LADTLPGVKPQLIR, peptide start residue: 374)”, the log2 fold change was determined as 0.527. Consider “UniProt P32141 (peptide sequence: ASGGFAMLAVDQR, peptide start residue: 12)”, for which the log2 fold change was -0.432. As to “UniProt P77265 (peptide sequence: QHPEFYLR, peptide start residue: 103)”, the log2 fold change is -0.556. For “UniProt P09980 (peptide sequence: AANILIANNPHVFEKR, peptide start residue: 286)”, the log2 fold change is -3.41.

In the case of “UniProt P0AG14 (peptide sequence: VNNLSEQYK, peptide start residue: 44)”, the log2 fold change is -0.765. With “UniProt P0AD19 (peptide sequence: GLAMGTASHALGTAR, peptide start residue: 178)”, the log2 fold change is -0.978.

For the target “UniProt P76543 (peptide sequence: NSQLGWCR, peptide start residue: 147)”, the log2 fold change was -0.802.

For “UniProt P15640 (peptide sequence: TSEWDER, peptide start residue: 323)”, the log2 fold change was -1.28.

On to “UniProt P23305 (peptide sequence: DLGLAGASLR, peptide start residue: 115)”, for which the log2 fold change was 0.488. The value for “UniProt P02919 (peptide sequence: SIGSLAK, peptide start residue: 507)” was 0.413. For the target “UniProt P37691 (peptide sequence: MTSNLFGMQK, peptide start residue: 128)”, the log2 fold change came to 0.503. The value for “UniProt P39161 (peptide sequence: QILAALIK, peptide start residue: 203)” was 0.746; that for “UniProt P45568 (peptide sequence: ESLVTCGR, peptide start residue: 126)” was 0.779; that for “UniProt P22634 (peptide sequence: LVDSGAAIAR, peptide start residue: 224)” was 0.312. Take “UniProt P77522 (peptide sequence: IMPTATNAR, peptide start residue: 392)”: the log2 fold change turned out to be 1.07.

On to “UniProt P76545 (peptide sequence: YLDFAEDREHAESVATK, peptide start residue: 7)”, for which the log2 fold change was -2.38. For the target “UniProt P33029 (peptide sequence: AHQALLTDR, peptide start residue: 38)”, the log2 fold change is -0.503. “UniProt P76245 (peptide sequence: TPFVAHPALHS, peptide start residue: 331)”: the log2 fold change was 1.1.

For the target “UniProt P31455 (peptide sequence: AYPGLVNVPR, peptide start residue: 290)”, the log2 fold change is -1.05. As to “UniProt P18776 (peptide sequence: PICVESCPLR, peptide start residue: 139)”, the log2 fold change was -1.14.

As to “UniProt P33593 (peptide sequence: VLALVGGSGSGK, peptide start residue: 31)”, the log2 fold change is -0.833. As to “UniProt P37349 (peptide sequence: LIAKGPEAEEALIAFR, peptide start residue: 217)”, the log2 fold change worked out at 0.492. Next, “UniProt P71298 (peptide sequence: QNRPTVTAHAYR, peptide start residue: 218)”: -1.54; “UniProt P45541 (peptide sequence: TGMFTCGHQR, peptide start residue: 3)”: -1.14; “UniProt P76149 (peptide sequence: AGAAIGAQAGAALKK, peptide start residue: 216)”: -1.54.

These data come from the supplement of paper PMC12819154, “High-throughput peptide-centric local stability assay extends protein–ligand identification to membrane proteins, tissues and bacteria” (Nature Structural & Molecular Biology, 2025).
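Also: lysate desalted by size exclusion to strip endogenous ATP, peptide intensities built from DIA-NN precursor signals, and peptides missing any value discarded before comparison.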
